Assay results: PubChem BioAssay

Test: NFkB reporter suppression in cystic fibrosis bronchial cells – cell-based, uHTS hits, panel, cytotoxicity readout, dose response (AID 624344)
Settings: CF bronchial epithelial cells, PAF-induced NFkB reporter inhibition, with PAF, run 1; at 79 µM (top of the series) unless noted

Row | Structure (SMILES) | inhibition [%]
1 | COc1ccc(CNc2nn3c(-c4cccc(C(=O)N(C)C)c4)cnc3s2)cc1 | 113
2 | COc1ccc(-c2cc(=O)oc3cc(OC(=O)C4CCCCC4)ccc23)cc1 | 110
3 | C=C1C(=O)OC2CC1C(O)CC(C)=CCCC(C)=CC(O)CC2C (stereo unspecified) | 103
4 | CCCCN(CCCC)c1ncnc2nc[nH]c12 | 102
5 | COc1ccc(-c2cn[nH]c2-c2ccc(OCc3ccccc3F)cc2O)cc1OC | 113
6 | O=C(Nc1ccc(Oc2ccc(NC(=O)Nc3ccc([N+](=O)[O-])cc3)cc2)cc1)Nc1ccc([N+](=O)[O-])cc1 | 101
7 | COCc1cc(S(=O)c2ccc(Cl)cc2)nc(C)n1 (stereo unspecified) | 103
8 | COc1cc(/C=N/NC(=O)Nc2cccc3nsnc23)cc(OC)c1OC | 89.7
9 | CCCc1cc(-c2[nH]ncc2-c2ccc3c(c2)OCCCO3)c(O)cc1O | 108
10 | C=CC[C@]12CC=CC(=O)[C@@]1(O)O[C@H](c1ccc(OC)c(OC)c1)[C@H]2C | 110
11 | C=CCn1c(Oc2ccccc2F)nc2c1c(=O)n(C)c(=O)n2C | 95.6
12 | C=C1C(=O)O[C@H]2C[C@H]1[C@@H](OC(C)=O)C/C(C)=C/CC/C(C)=C\CC[C@]2(C)O | 107
13 | Cc1ccc(NC(=O)/C=C/c2ccco2)nc1 | 95.8
14 | COc1ccc(-c2cn[nH]c2-c2ccc(OCc3ccccc3)cc2O)cc1 | 99.8
15 | O=C(c1cc([N+](=O)[O-])ccc1N1CCOCC1)N1CCN(c2ccccc2)CC1 | 116
16 | Cc1ccc(S(=O)(=O)N2[C@@H](c3ccc(C(C)(C)C)cc3)C(C(=O)O)=CC[C@H]2c2ccc(C(C)C)cc2)cc1 | 65
